These results are taken from PubChem BioAssay (EPA / NIEHS).

The structures appear in SMILES notation. Inconclusive results are not listed. Active and inactive are the calls of the source. The calls were made as follows: active = hit-call score of the fitted dose curve at least 0.9, where 1 is the maximum; inconclusive = response in the unintended direction; inactive = score below 0.9.

The nature of experiment [1]: ACEA_AR_agonist_AUC_viability: ACEA Biosciences xCELLigence Real-Time Cell Analysis on Androgen Receptor Agonism for Viability (AID 2283775).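 As to AC50: viability read 80 hours after compound addition.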 The procedure, abridged: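 Viability endpoint from xCELLigence impedance in 22Rv1 prostate cells at 80 h. Eight-point series, 100 uM maximum final.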
The nature of experiment [2]: ACEA_AR_antagonist_AUC_viability: ACEA Biosciences xCELLigence Real-Time Cell Analysis on Androgen Receptor Antagonism for Viability (AID 2283776).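 Also: 22Rv1 human prostate cancer cells growing on impedance electrode plates; hits lower the growth signal relative to DMSO meaning cytotoxicity.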 Put shortly: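 Impedance read-out (RT-CES): area under growth curve at 80 h post-dose, loss of signal scored vs DMSO baseline. 22Rv1 cells; 8-pt 1:4 series, top 100 uM final, ≤0.5% DMSO; biological duplicate.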
Experiment [3] is described as follows: ACEA_ER_AUC_viability: ACEA Biosciences xCELLigence Real-Time Cell Analysis on Estrogen Receptor Agonism for Viability (AID 2283782).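 Also: hit means loss of impedance signal meaning reduced cell growth or viability.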 Put shortly: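 Read-out: real-time electrical impedance (RT-CES) area under curve, loss of signal taken as reduced viability, normalized to DMSO baseline. T-47D cells, charcoal-stripped serum medium, compounds up to 100 uM final, continuous exposure, 80 h.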

Experiment [4] can be described thus: STM_H9_NormalizedViability: Cytotoxicity Assessment at 120 hours in the Stemina devTOX quickPredict H9 human embryonic stem cell (hESC)-based Assay (AID 2283784). Put shortly: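 Here, H9 cells received test compound with daily medium renewal. Each plate included methotrexate references (1uM, 5 nM), 0.1% DMSO and media blanks; CellTiter-Fluor RFU was normalized to DMSO.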

Experiment [5] addresses AR (gene 367) (UniProt P10275). Put plainly: ACEA_AR_antagonist_80hr: ACEA Biosciences xCELLigence Real-Time Cell Analysis on Androgen Receptor Antagonism for Proliferation (AID 2283787).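 Also: 22Rv1 human prostate cancer cells with growth followed by electrical impedance; hits lower the impedance growth signal relative to DMSO.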 The procedure, abridged:
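Measures real-time proliferation of 22Rv1 prostate cancer cells by electrode impedance at 80 hours after dosing. Test articles ran at eight concentrations (1:4 steps, top 100 uM final) in biological duplicate.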

The target in experiment [6] is AR (gene 367) (UniProt P10275). The experiment is described as follows: ACEA_AR_agonist_80hr: ACEA Biosciences xCELLigence Real-Time Cell Analysis on Androgen Receptor Agonism for Proliferation (AID 2283783).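 Also: hits increase impedance growth signal above DMSO baseline.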 The procedure, abridged: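 Impedance (RT-CES) growth signal at 80 h post-dose; 22Rv1 cells, 8-pt 1:4 series, top 100 uM final, DMSO ≤0.5%; duplicate plates; gain-of-signal fit relative to DMSO baseline.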
Chain of AR (gene 367) (P10275 whole entry, looked up): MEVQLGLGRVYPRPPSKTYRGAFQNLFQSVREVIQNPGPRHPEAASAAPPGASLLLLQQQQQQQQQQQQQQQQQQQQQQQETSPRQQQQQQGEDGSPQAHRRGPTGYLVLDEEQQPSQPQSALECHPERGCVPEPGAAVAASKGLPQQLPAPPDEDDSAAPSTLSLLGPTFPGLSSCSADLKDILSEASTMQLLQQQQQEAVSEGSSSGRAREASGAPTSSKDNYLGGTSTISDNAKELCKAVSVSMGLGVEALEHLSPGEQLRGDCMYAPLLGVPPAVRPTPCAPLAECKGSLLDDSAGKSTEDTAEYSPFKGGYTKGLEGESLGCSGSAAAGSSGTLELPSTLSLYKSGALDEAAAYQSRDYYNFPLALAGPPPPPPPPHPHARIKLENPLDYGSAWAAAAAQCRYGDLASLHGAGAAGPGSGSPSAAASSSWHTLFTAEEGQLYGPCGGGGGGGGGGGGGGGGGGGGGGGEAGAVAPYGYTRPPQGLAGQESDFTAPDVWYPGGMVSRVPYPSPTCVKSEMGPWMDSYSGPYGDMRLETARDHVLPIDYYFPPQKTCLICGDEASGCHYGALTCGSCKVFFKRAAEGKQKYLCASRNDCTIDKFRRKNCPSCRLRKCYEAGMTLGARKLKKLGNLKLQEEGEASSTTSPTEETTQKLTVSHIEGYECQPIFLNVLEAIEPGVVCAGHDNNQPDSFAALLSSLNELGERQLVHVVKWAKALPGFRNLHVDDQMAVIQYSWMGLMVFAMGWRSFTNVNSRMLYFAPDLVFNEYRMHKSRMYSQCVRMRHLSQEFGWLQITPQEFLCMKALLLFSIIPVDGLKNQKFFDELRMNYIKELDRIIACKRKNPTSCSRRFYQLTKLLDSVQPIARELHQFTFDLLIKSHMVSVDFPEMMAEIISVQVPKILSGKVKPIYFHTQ

For experiment [7], the system named is frog Estrogen Receptor (ESR1), gene 398734. The experiment is described as follows: ATG_frER1_XSP1: Attagene TRANS-FACTORIAL Multi-Species (XSP1) HepG2 Assay for frog Estrogen Receptor (ESR1) (AID 2283777). Put shortly: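 Transient MRTU transfection, HepG2 (human liver); 24 h dosing, 3 nM 6α-fluorotestosterone co-added; RNA → RT-PCR → 6-FAM labeling → CE; upward activity vs DMSO.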

Experiment [8] concerns zebrafish Estrogen Receptor (ESR2A), gene 317734. The experiment is described as follows: ATG_zfER2a_XSP1: Attagene TRANS-FACTORIAL Multi-Species (XSP1) HepG2 Assay for zebrafish Estrogen Receptor (ESR2A) (AID 2283778). The procedure, abridged:
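Transient transfection of HepG2 (human liver) with MRTU constructs; chemical dosing for 24 h; medium contained 3 nM 6-alpha-fluorotestosterone to partly stimulate AR. RT-PCR/CE fluorescence of reporter transcripts; positive direction vs DMSO.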

The target of experiment [9] is chicken Estrogen Receptor (ESR1), ESR1 (gene 396099) (UniProt P06212). The experiment is described as follows: ATG_chERa_XSP1: Attagene TRANS-FACTORIAL Multi-Species (XSP1) HepG2 Assay for chicken Estrogen Receptor (ESR1) (AID 2283779). The procedure, abridged: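 Read-out: fluorescent reporter mRNA fragments resolved by capillary electrophoresis after RT-PCR and HpaI digestion. Transfected HepG2 cells carried chimeric NR-Gal4 constructs, were dosed 24 h with 3 nM 6-alpha-fluorotestosterone added, and activity was fitted upward relative to DMSO.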
Chain of chicken Estrogen Receptor (ESR1), ESR1 (gene 396099) (P06212 whole entry, looked up, the tested form may be a part): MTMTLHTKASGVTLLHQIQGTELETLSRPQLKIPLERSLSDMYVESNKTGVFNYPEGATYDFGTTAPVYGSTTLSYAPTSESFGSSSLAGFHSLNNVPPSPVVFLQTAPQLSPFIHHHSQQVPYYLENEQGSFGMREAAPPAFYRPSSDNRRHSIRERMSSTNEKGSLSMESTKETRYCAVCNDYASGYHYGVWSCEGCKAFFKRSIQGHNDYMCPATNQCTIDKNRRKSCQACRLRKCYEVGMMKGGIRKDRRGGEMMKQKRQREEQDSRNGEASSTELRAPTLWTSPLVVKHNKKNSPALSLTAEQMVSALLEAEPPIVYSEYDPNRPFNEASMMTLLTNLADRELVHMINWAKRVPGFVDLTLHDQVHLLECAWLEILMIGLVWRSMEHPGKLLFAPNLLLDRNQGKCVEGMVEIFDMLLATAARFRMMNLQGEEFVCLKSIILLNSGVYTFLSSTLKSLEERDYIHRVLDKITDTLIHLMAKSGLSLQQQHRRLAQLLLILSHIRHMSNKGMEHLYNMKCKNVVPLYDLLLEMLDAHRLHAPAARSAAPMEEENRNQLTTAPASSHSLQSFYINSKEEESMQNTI

The test system of experiment [10] is turtle Estrogen Receptor (ESR1), gene 101933533. The experiment is described as follows: ATG_trERa_XSP1: Attagene TRANS-FACTORIAL Multi-Species (XSP1) HepG2 Assay for turtle Estrogen Receptor (ESR1) (AID 2283781). Put shortly: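 Transfect HepG2 with reporter units → dose chemical 24 h (medium has 3 nM 6-alpha-fluorotestosterone) → isolate RNA, RT-PCR → FAM primer extension, HpaI digest → capillary electrophoresis; gain of signal vs DMSO.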

Experiment [11] is described as follows: ATG_M_06_XSP1: Attagene TRANS-FACTORIAL Multi-Species (XSP1) HepG2 Assay for M06 Transcription Factor (Internal Marker) (AID 2283790). Put shortly: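 This background-control readout tracks M06 reporter mRNA, measured by RT-PCR and capillary electrophoresis. HepG2 cells transiently carrying the GAL4-UAS reporter panel were dosed for 24 h with 3 nM 6-alpha-fluorotestosterone added for partial AR stimulation; increases were scored relative to DMSO.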

A short description of experiment [12]: ATG_M_61_XSP1: Attagene TRANS-FACTORIAL Multi-Species (XSP1) HepG2 Assay for M61 Transcription Factor (Internal Marker) (AID 2283797). The procedure, abridged: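 Background-control readout: reporter transcripts measured by RT-PCR and capillary electrophoresis 24 h after dosing transiently transfected HepG2 multi-reporter cells, with 3 nM 6-alpha-fluorotestosterone present. Fitted in the positive direction relative to DMSO.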

For experiment [13], the target named is frog Thyroid hormone Receptor alpha (TRa), thra-a (gene 397942) (UniProt P15204). Put plainly: ATG_frTRa_XSP1: Attagene TRANS-FACTORIAL Multi-Species (XSP1) HepG2 Assay for frog Thyroid hormone Receptor alpha (TRa) (AID 2283804). The procedure, abridged: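 Reporter transcript induction, measured by RT-PCR with 6-FAM labelling and capillary electrophoresis, 24 hr after dosing transiently transfected HepG2 cells expressing a frog TRa-GAL4 fusion; medium contained 3 nM 6-alpha-fluorotestosterone; increase over DMSO scored.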
Chain of frog Thyroid hormone Receptor alpha (TRa), thra-a (gene 397942) (P15204 whole entry, looked up, the tested form may be a part): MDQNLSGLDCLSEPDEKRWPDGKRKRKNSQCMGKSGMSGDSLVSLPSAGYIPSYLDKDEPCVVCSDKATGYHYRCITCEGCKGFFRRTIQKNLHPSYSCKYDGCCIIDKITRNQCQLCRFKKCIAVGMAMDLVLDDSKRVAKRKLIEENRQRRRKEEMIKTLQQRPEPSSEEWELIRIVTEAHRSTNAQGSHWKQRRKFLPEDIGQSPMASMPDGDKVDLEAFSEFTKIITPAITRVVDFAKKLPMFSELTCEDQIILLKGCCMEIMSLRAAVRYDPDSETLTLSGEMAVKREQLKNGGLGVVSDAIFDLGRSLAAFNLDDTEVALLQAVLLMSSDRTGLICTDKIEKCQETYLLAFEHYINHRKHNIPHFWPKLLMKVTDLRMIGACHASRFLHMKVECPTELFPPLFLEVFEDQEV

Take `CCN=C1C=CC(=C(c2ccc(N(CC)CC)cc2)c2ccc(N(CC)CC)cc2)c2ccccc21`: in [1], the call was inactive. The AC50 in [2] was 0.134 µM (active); in experiment [3], 5.37 µM (active); in experiment [4], 0.165 µM (active); in the experiment with AR (gene 367) [5], 0.131 µM (active).
As to `O=S(=O)(O)c1ccc(Cl)cc1`, the compound was classed as inactive in [3].
The same measure, in the same setting: as for `NC(=O)C(F)(F)C(F)(F)C(F)(F)F`, the entry is “inactive”.
For `Cc1ccc([N+](=O)[O-])c(C)c1`, the compound was classed as inactive in [1].
As to `Oc1ccc2c(c1)CCC2`, the result in experiment [3] was inactive.
Take `CCOC(OCC)OCC`: the result in experiment [1], in experiment [2] and in [3] was inactive.
As to `CC(C)(C)c1cc(Cc2cc(C(C)(C)C)c(O)c(C(C)(C)C)c2)cc(C(C)(C)C)c1O`, the call in experiment [1] and in experiment [2] was inactive.
With `CCCCCCCCCc1ccc(OCCO)cc1`, the AC50 in [1] was 9.26 µM (active); in experiment [2], 14.2 µM (active); in experiment [3], 35.2 µM (active); in the experiment with AR (gene 367) [5], 16.6 µM (active).
Turning to `N#Cc1ccccc1O`, the result in experiment [1] and in experiment [2] was inactive.
For the compound `COCCOCCC[Si](C)(O[Si](C)(C)C)O[Si](C)(C)C`, the compound was called inactive (in experiment [1]; in experiment [2]; in the experiment with AR (gene 367) [6]). Further, in experiment [3], the AC50 was 79.6 µM (active).
Turning to `C[C@]12CC[C@H]3C(=CCc4cc(O)ccc43)[C@@H]1CCC2=O`, the result (in experiment [2]; with AR (gene 367) [6]; in experiment [11]; in [12]; in experiment [13]) was inactive. Further, the AC50 is 0.0202 µM (active) in experiment [7]; 0.0139 µM (active) in [8]; 0.00659 µM (active) in [9]; 0.00594 µM (active) in [10]; 0.687 µM (active) in the experiment with AR (gene 367) [5].
Turning to `CCOC(C=C(C)CCC=C(C)C)OCC`, the AC50 in experiment [3] was 11.3 µM (active).
As to `CCc1cc(Cc2cc(CC)c(N)c(CC)c2)cc(CC)c1N`, the result in experiment [1] was inactive. The AC50 in experiment [3] is 68.3 µM (active).

The AC50 is the concentration at which the activity in the assay is half-maximal.
